PubChem BioAssay (NCI)
About 83,000 compounds went through this panel and 20% of them were active in at least one assay; those are over-represented in the sample as a whole.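 Assay: single dose, 48 h. Readout: percent growth (0 = no net growth; negative = cell death). Active: <10.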 A number with no mark means an inactive call. Calls of active or inactive are those of the source.

Key:
Test in all cases: NCI-60 one-dose screen, 48 h (100 = growth as untreated, 0 = no growth, -100 = all killed)
Conditions in all cases: 10 µM unless noted
MALME-3M melanoma = tested on: MALME-3M melanoma
MDA-MB-231 breast = tested on: MDA-MB-231 breast
RXF 393 renal = tested on: RXF 393 renal
SF-268 CNS = tested on: SF-268 CNS
SF-295 CNS = tested on: SF-295 CNS
SF-539 CNS = tested on: SF-539 CNS
UACC-257 melanoma = tested on: UACC-257 melanoma
M14 melanoma = tested on: M14 melanoma
HCT-15 colon = tested on: HCT-15 colon
HT29 colon = tested on: HT29 colon
SNB-75 CNS = tested on: SNB-75 CNS
SNB-19 CNS = tested on: SNB-19 CNS
U251 CNS = tested on: U251 CNS
PC-3 prostate = tested on: PC-3 prostate
SK-MEL-5 melanoma = tested on: SK-MEL-5 melanoma
UACC-62 melanoma = tested on: UACC-62 melanoma
LOX IMVI melanoma = tested on: LOX IMVI melanoma
SK-MEL-28 melanoma = tested on: SK-MEL-28 melanoma
SK-MEL-2 melanoma = tested on: SK-MEL-2 melanoma
K-562 leukemia = tested on: K-562 leukemia

Row | SMILES | growth (MALME-3M melanoma) | growth (MDA-MB-231 breast) | growth (RXF 393 renal) | growth (SF-268 CNS) | growth (SF-295 CNS) | growth (SF-539 CNS) | growth (UACC-257 melanoma) | growth (M14 melanoma) | growth (HCT-15 colon) | growth (HT29 colon) | growth (SNB-75 CNS) | growth (SNB-19 CNS) | growth (U251 CNS) | growth (PC-3 prostate) | growth (SK-MEL-5 melanoma) | growth (UACC-62 melanoma) | growth (LOX IMVI melanoma) | growth (SK-MEL-28 melanoma) | growth (SK-MEL-2 melanoma) | growth (K-562 leukemia)
1 | N#Cc1nc(-c2ccccc2)oc1S(=O)(=O)N1CCCCC1 | -68.8% (active) | 20.6% | -71.8% (active) | 110% | 107% | 77.3% | 94.1% | -15.2% (active) | -35.3% (active) | 2.86% (active) | 94.8% | 95.8% | 94.5% | 88.1% | 93.7% | 96.4% | -82.5% (active) | 85.1% | 97.9% | –
2 | NC(=O)c1c(NC(=O)c2ccc(C3CCCCC3)cc2)sc2c1CCC(=O)C2 | 13.2% | 15.6% | -2.51% (active) | 33.1% | 18.9% | 14.9% | 12.2% | 18% | 4.53% (active) | 2.41% (active) | 43.2% | 25.5% | 10.7% | 16.1% | – | – | – | 31.7% | 25.7% | 3.87% (active)
3 | Nc1nc(N)c2c(n1)NC(c1ccc(F)cc1)CC(c1ccc(Nc3nc(NCCO)nc(Nc4ccc(Cl)cc4)n3)cc1)=N2 (stereo not drawn) | -60.4% (active) | -75.8% (active) | -77.4% (active) | 38.7% | 9.06% (active) | -78.9% (active) | 106% | -66.1% (active) | -48.3% (active) | -52.1% (active) | 44.3% | 8.01% (active) | -76.6% (active) | 22.7% | -81% (active) | – | – | -82.9% (active) | 26.3% | 0.513% (active)
4 | CCOC(=O)c1c(NC(=O)c2cccc(C(F)(F)F)c2)sc2cc(O)ccc12 | 92.4% | 87.1% | 113% | 96.9% | 102% | 89.7% | 108% | 101% | 92.8% | 105% | 73.4% | 96% | 98.9% | 94.8% | – | 97.9% | – | 108% | 100% | 97.3%
5 | CCOC(=O)c1c(Nc2ccccc2)nn2c(N)c(C#N)c(-c3ccccc3)nc12 | 96% | 63.9% | 68.3% | 87.4% | 81.3% | 82.2% | 111% | 89% | 52.4% | 92.1% | 86.1% | 89.4% | 74.6% | 76.5% | 86.8% | – | – | 99.4% | 92.2% | 48.5%
6 | N#Cc1c(-c2ccc(Cl)cc2)nc2c(-c3ccccc3)c(Nc3ccccc3)nn2c1N | 79.9% | 26% | 78.8% | 82.4% | 46% | 80.6% | 105% | 70.1% | 67.2% | 62.9% | 4.2% (active) | 72.8% | 19.8% | 62.2% | 92.9% | – | – | 82.5% | 96% | 67.3%
7 | O=C1[C@H]2Cc3c([nH]c4ccccc34)[C@@H](c3ccc(Br)cc3)N2C(=O)CN1C1CCN(Cc2ccccc2)CC1 | 62.2% | 49% | 42.7% | 37.5% | 32.4% | 65.4% | 53.3% | 35.8% | 15.8% | -30.9% (active) | 51.1% | 47.8% | 32.3% | 17% | – | 84% | – | 70.3% | 28.8% | -28.2% (active)
8 | OC1CCN(CCCOc2c3ccccc3nc3c2oc2ccc(Cl)cc23)CC1 | 1.25% (active) | 17% | -10.8% (active) | 22.8% | 8.74% (active) | 14.6% | 23.6% | -4.12% (active) | 10.1% | 1.25% (active) | 21% | 21.8% | 21.7% | 8.35% (active) | 26.6% | – | -73.8% (active) | 24.9% | 14% | 3.22% (active)
9 | O=C(Nc1nc2ccc(O)cc2s1)c1cccc(C(F)(F)F)c1 | 81.6% | 90.7% | 103% | 59.4% | 69.9% | 72.5% | 70.1% | 50.1% | 47.1% | 102% | 118% | 95.4% | 62.7% | 58.2% | – | 45.6% | – | 82.2% | 57.2% | 18.7%
